Experimental data published in PubChem BioAssay AID1159580 (chemical genetic matrix, 2015).
“And” between values parts separate entries of the source, which are not always exact repeats. Equal entries are not always repeated. Hit rate of the full screen: of about 5,500 compounds, about 2,000 (36%) were called active. Inconclusive results (about 18%) are left out. No stated cut-off is given here; in the data, active means normalized growth mostly below about 0.91 (no sharp cut-off); inconclusive means no clear call, values can overlap the other calls; inactive means mostly above about 0.92. The list shows a part of the results.

Assay: chemical genetic growth profiling, strain panel (AID 1159580);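 further: tested at 20 µM; growth read once vehicle control cultures reached saturation at 30 °C; 1 = growth at the plate median or of vehicle wells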
Details: growth OD
[1] = S. cerevisiae deletion strains, locus YDR150W, strain NUM1, stronger effect = lower value
[2] = S. cerevisiae deletion strains, locus YGR078C, strain PAC10, stronger effect = lower value
[3] = S. cerevisiae deletion strains, locus YMR307W, strain GAS1, stronger effect = lower value

Measured: normalized growth

C=CCc1ccc(OC(=O)c2ccccc2)c(OC)c1
active: S. cerevisiae deletion strains, locus YLR113W, strain HOG1, stronger effect = lower value 0.841 | S. cerevisiae deletion strains, locus YOR184W, strain ser1, stronger effect = lower value 0.571
inactive: S. cerevisiae deletion strains, locus YBR021W, strain FUR4, stronger effect = lower value 1 | S. cerevisiae deletion strains, locus YBR229C, strain ROT2, stronger effect = lower value 0.99 | S. cerevisiae deletion strains, locus YCL029C, strain bik1, stronger effect = lower value 0.973 | S. cerevisiae deletion strains, locus YDL035C, strain GPR1, stronger effect = lower value 0.916 | S. cerevisiae deletion strains, locus YDL074C, strain BRE1, stronger effect = lower value 0.923 | S. cerevisiae deletion strains, locus YDL101C, strain DUN1, stronger effect = lower value 0.974 | S. cerevisiae deletion strains, locus YDL134C, strain PPH21, stronger effect = lower value 0.95 | S. cerevisiae deletion strains, locus YDL185W, strain tfp1, stronger effect = lower value 0.998 | S. cerevisiae deletion strains, locus YDL192W, strain arf1, stronger effect = lower value 0.928 | S. cerevisiae deletion strains, locus YDR101C, strain arx1, stronger effect = lower value 0.919 | [1] 0.997 | S. cerevisiae deletion strains, locus YDR162C, strain NBP2, stronger effect = lower value 0.947 | S. cerevisiae deletion strains, locus YDR318W, strain mcm21, stronger effect = lower value 0.939 | S. cerevisiae deletion strains, locus YDR388W, stronger effect = lower value 0.979 | S. cerevisiae deletion strains, locus YDR502C, strain sam2, stronger effect = lower value 0.944 | S. cerevisiae deletion strains, locus YER110C, stronger effect = lower value 1.03 | S. cerevisiae deletion strains, locus YER155C, strain BEM2, stronger effect = lower value 0.969 | S. cerevisiae deletion strains, locus YER167W, strain BCK2, stronger effect = lower value 0.939 | S. cerevisiae deletion strains, locus YGL078C, strain dbp3, stronger effect = lower value 0.956 | S. cerevisiae deletion strains, locus YGL086W, strain mad1, stronger effect = lower value 0.933 | S. cerevisiae deletion strains, locus YGL248W, strain PDE1, stronger effect = lower value 0.971 | [2] 0.974 | S. cerevisiae deletion strains, locus YGR135W, strain pre9, stronger effect = lower value 0.965 | S. cerevisiae deletion strains, locus YGR252W, strain gcn5, stronger effect = lower value 0.993 | S. cerevisiae deletion strains, locus YHR030C, strain SLT2, stronger effect = lower value 1 and 0.914 | S. cerevisiae deletion strains, locus YHR079C, strain IRE1 (second series), stronger effect = lower value 0.988 | S. cerevisiae deletion strains, locus YHR079C, strain IRE1, stronger effect = lower value 0.931 | S. cerevisiae deletion strains, locus YHR094C, strain hxt1, stronger effect = lower value 0.988 | S. cerevisiae deletion strains, locus YHR129C, strain ARP1, stronger effect = lower value 0.985 | S. cerevisiae deletion strains, locus YHR200W, strain rpn10, stronger effect = lower value 0.952 | S. cerevisiae deletion strains, locus YIL066C, strain RNR3, stronger effect = lower value 0.973 | S. cerevisiae deletion strains, locus YIL073C, strain SPO22, stronger effect = lower value 1.08 | S. cerevisiae deletion strains, locus YIL125W, strain kgd1, stronger effect = lower value 0.966 | S. cerevisiae deletion strains, locus YIR030C, strain dcg1, stronger effect = lower value 0.983 | S. cerevisiae deletion strains, locus YJL095W, strain BCK1, stronger effect = lower value 0.918 and 0.973 | S. cerevisiae deletion strains, locus YJL134W, strain LCB3, stronger effect = lower value 1 | S. cerevisiae deletion strains, locus YJL168C, strain set2, stronger effect = lower value 1 | S. cerevisiae deletion strains, locus YJL187C, strain SWE1 (second series), stronger effect = lower value 0.954 | S. cerevisiae deletion strains, locus YJR043C, strain POL32, stronger effect = lower value 0.936 | S. cerevisiae deletion strains, locus YJR066W, strain TOR1, stronger effect = lower value 0.954 | S. cerevisiae deletion strains, locus YKL009W, strain mrt4, stronger effect = lower value 0.925 | S. cerevisiae deletion strains, locus YKL068W, stronger effect = lower value 0.979 | S. cerevisiae deletion strains, locus YKL085W, strain MDH1 (second series), stronger effect = lower value 0.981 | S. cerevisiae deletion strains, locus YKL085W, strain MDH1, stronger effect = lower value 0.981 | S. cerevisiae deletion strains, locus YKR001C, strain vps1, stronger effect = lower value 0.908 | S. cerevisiae deletion strains, locus YLR039C, strain RIC1, stronger effect = lower value 0.958 | S. cerevisiae deletion strains, locus YLR058C, strain SHM2, stronger effect = lower value 0.952 | S. cerevisiae deletion strains, locus YLR102C, strain apc9, stronger effect = lower value 0.996 | S. cerevisiae deletion strains, locus YLR268W, strain sec22, stronger effect = lower value 0.965 | S. cerevisiae deletion strains, locus YLR330W, strain CHS5, stronger effect = lower value 0.983 | S. cerevisiae deletion strains, locus YLR371W, strain rom2, stronger effect = lower value 0.985 | S. cerevisiae deletion strains, locus YLR418C, strain cdc73, stronger effect = lower value 0.935 | S. cerevisiae deletion strains, locus YML016C, strain PPZ1, stronger effect = lower value 1 | S. cerevisiae deletion strains, locus YML032C, strain rad52, stronger effect = lower value 0.926 | S. cerevisiae deletion strains, locus YML124C, strain tub3, stronger effect = lower value 0.977 | S. cerevisiae deletion strains, locus YMR078C, strain ctf18, stronger effect = lower value 0.978 | S. cerevisiae deletion strains, locus YMR223W, strain ubp8, stronger effect = lower value 0.967 | S. cerevisiae deletion strains, locus YMR263W, strain SAP30, stronger effect = lower value 0.998 | [3] 1.2 | S. cerevisiae deletion strains, locus YNL067W, strain RPL9B, stronger effect = lower value 0.969 | S. cerevisiae deletion strains, locus YNL128W, strain TEP1, stronger effect = lower value 0.992 | S. cerevisiae deletion strains, locus YNL153C, strain GIM3, stronger effect = lower value 1.02 | S. cerevisiae deletion strains, locus YNL183C, strain NPR1, stronger effect = lower value 0.933 | S. cerevisiae deletion strains, locus YNL233W, strain BNI4, stronger effect = lower value 0.979 | S. cerevisiae deletion strains, locus YNL250W, strain rad50, stronger effect = lower value 1.03 | S. cerevisiae deletion strains, locus YNL271C, strain bni1, stronger effect = lower value 0.994 | S. cerevisiae deletion strains, locus YNL298W, strain CLA4, stronger effect = lower value 0.95 | S. cerevisiae deletion strains, locus YNL307C, strain MCK1, stronger effect = lower value 0.961 | S. cerevisiae deletion strains, locus YNR052C, strain pop2, stronger effect = lower value 0.998 | S. cerevisiae deletion strains, locus YOL006C, strain TOP1, stronger effect = lower value 0.779 | S. cerevisiae deletion strains, locus YOL012C, strain htz1 1.51 | S. cerevisiae deletion strains, locus YOL147C, strain pex11, stronger effect = lower value 0.964 | S. cerevisiae deletion strains, locus YOR061W, strain CKA2, stronger effect = lower value 0.986 | S. cerevisiae deletion strains, locus YOR069W, strain VPS5, stronger effect = lower value 0.994 | S. cerevisiae deletion strains, locus YOR136W, strain idh2, stronger effect = lower value 0.977 | S. cerevisiae deletion strains, locus YOR144C, strain elg1, stronger effect = lower value 0.981 | S. cerevisiae deletion strains, locus YOR231W, strain MKK1, stronger effect = lower value 0.915 | S. cerevisiae deletion strains, locus YOR316C, strain cot1, stronger effect = lower value 0.985 | S. cerevisiae deletion strains, locus YPL256C, strain CLN2, stronger effect = lower value 0.925 | S. cerevisiae deletion strains, locus YPR119W, strain clb2, stronger effect = lower value 0.971 | S. cerevisiae deletion strains, locus YPR141C, strain kar3, stronger effect = lower value 0.991 | S. cerevisiae deletion strains, locus YPR163C, strain tif3, stronger effect = lower value 0.943 | S. cerevisiae deletion strains, locus YPR167C, strain met16, stronger effect = lower value 0.943 | S. cerevisiae deletion strains, strain wtn01, stronger effect = lower value 0.906 | S. cerevisiae strains, strain wild type, stronger effect = lower value 0.93

COc1cc(CC(=O)O)ccc1O
inactive: S. cerevisiae deletion strains, locus YAL013W, strain DEP1, stronger effect = lower value 1 | S. cerevisiae deletion strains, locus YAL040C, strain CLN3, stronger effect = lower value 1.07 | S. cerevisiae deletion strains, locus YCL061C, strain MRC1 (second series), stronger effect = lower value 0.989 | [1] 0.992 | S. cerevisiae deletion strains, locus YDR363W, strain ESC2, stronger effect = lower value 0.982 | S. cerevisiae deletion strains, locus YER002W, strain NOP16, stronger effect = lower value 0.97 | [2] 0.986 | [3] 1.01 | S. cerevisiae deletion strains, locus YNL175C, strain NOP13, stronger effect = lower value 0.967 | S. cerevisiae deletion strains, locus YNL197C, strain WHI3, stronger effect = lower value 0.977 | S. cerevisiae deletion strains, locus YNL224C, strain SQS1, stronger effect = lower value 0.985 | S. cerevisiae deletion strains, locus YNL322C, strain KRE1, stronger effect = lower value 0.987 | S. cerevisiae deletion strains, locus YOR083W, strain WHI5 (second series), stronger effect = lower value 0.942 | S. cerevisiae deletion strains, locus YPL055C, strain LGE1, stronger effect = lower value 0.995 | S. cerevisiae deletion strains, locus YPL241C, strain CIN2, stronger effect = lower value 0.991
